According to PubChem BioAssay AID488954 (The Scripps Research Institute Molecular Screening Center, 2010):
Some of the results follow. Activity calls are given as the source filed them.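 The calls were made as follows: active = mean activation above a set limit carried over from the earlier primary screen (cut at about 22% in these data); inactive = the rest.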

target: Caspase-3 (Homo sapiens) (UniProt P42574); assay: procaspase-3 activation, retest of hits – biochemical, absorbance, PC-3 D3A mutant, triplicate, confirmation (AID 488954); settings: recombinant PC-3 D3A, Ac-DEVD-pNA absorbance 405 nm; at 8.5 µM; active compounds read high; 100% is higher-enzyme control
Sequence (P42574 whole entry D9A/D28A/D175A): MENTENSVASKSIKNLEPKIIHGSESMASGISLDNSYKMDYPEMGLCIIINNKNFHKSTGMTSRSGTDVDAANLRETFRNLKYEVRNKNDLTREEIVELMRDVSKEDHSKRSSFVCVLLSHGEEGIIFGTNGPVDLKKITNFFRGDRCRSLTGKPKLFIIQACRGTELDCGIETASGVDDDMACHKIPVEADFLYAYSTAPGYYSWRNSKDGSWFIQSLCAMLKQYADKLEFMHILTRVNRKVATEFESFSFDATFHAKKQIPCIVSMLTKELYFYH

activation, inactive:
COc1ccc(-c2sc3ccc(OC)cc3c2C#Cc2ccccn2)cc1 14.4%
Oc1ccccc1C1=NN(c2ccccc2)C(c2ccccc2)C1 (stereo unspecified) -13.4%
COC(=O)c1cnc(Nc2cc(C)ccc2OC)c2ccccc12 -14.1%
O=C(CCNS(=O)(=O)c1ccccc1C(F)(F)F)NCc1ccc2c(c1)OCO2 5.75%
Cc1nn(C)cc1CNC(=O)Nc1ccc(Cl)cc1 3.2%
CCOc1ccc2nc(NCCNS(=O)(=O)c3ccccc3)c(C#N)cc2c1 -14.1%
COc1ccc2nc(Nc3nc4ccc(NC(C)=O)cc4s3)sc2c1 -1.02%
COc1ccc(CCNC(=O)COC(=O)c2ccc[nH]c2=O)cc1 5.06%
COc1ccccc1NS(=O)(=O)c1ccc(C(=O)N2CCN(c3ccccc3O)CC2)cc1 5.8%
CN1CCN(CCCNC(=O)c2ccc(/C=C3\Oc4ccccc4N(Cc4ccc(Cl)cc4)C3=O)cc2)CC1 -14.8%
COC(=O)Cc1cc(=O)oc2c(C)c(O)ccc12 -12.9%
